Source: PubChem BioAssay (Tox21)
Results filed as inconclusive are left out. Active and inactive are the calls of the source. Unless noted, calls follow the shape of the dose curve; as a rule, active = well fitted curve in the direction sought with a large enough effect in the repeat runs; inconclusive = weak or mixed curves; inactive = no such curve, though single readings can be large; an effect the other way counts as inactive or inconclusive.

What was measured:
[1] = qHTS assay to test for compound auto fluorescence at 535 nm (green) in HEK293 cells (AID 720680)
[2] = qHTS assay to test for compound auto fluorescence at 460 nm (blue) in HEK293 cell free culture (AID 720681)
Procedure, shortened: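 Test compounds were pinned into cell-free culture medium (DMEM with 10% FBS) and fluorescence was read directly at Ex/Em 405/460 nm. Signals were expressed as fluorescence equivalents of triamterene, with DMSO vehicle as control.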

[3] = qHTS assay to test for compound auto fluorescence at 535 nm (green) in HEK293 cell free culture (AID 720682)
Procedure, shortened: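 Steps: dispense DMEM/10% FBS into empty wells; pin in compound or DMSO; measure fluorescence at 485/535 nm. Values are fluorescein equivalents.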

[4] = qHTS assay to test for compound auto fluorescence at 590 nm (red) in HEK293 cell free culture (AID 720683)
Procedure, shortened: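 Tox21 10K library compounds were pinned into cell-free DMEM with 10% FBS and fluorescence was read at excitation 540 nm. Activity is expressed as Rose Bengal sodium equivalency.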

[5] = qHTS assay to test for compound auto fluorescence at 590 nm (red) in HepG2 cell free culture (AID 720684)
Procedure, shortened: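 Red fluorescence (540 nm excitation, 590 nm emission) was measured after compound transfer into cell-free MEM supplemented with 10% FBS. Values are equivalencies against Rose Bengal sodium.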

[6] = qHTS assay to test for compound auto fluorescence at 460 nm (blue) in HepG2 cell free culture (AID 720685)
Procedure, shortened: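 Compound (23 nL) or DMSO pinned into cell-free MEM with 10% FBS; blue fluorescence read at 405/460 nm excitation/emission, expressed as auto-fluorescence equivalency to triamterene.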

[7] = qHTS assay to test for compound auto fluorescence at 535 nm (green) in HepG2 cell free culture (AID 720686)
[8] = qHTS assay to test for compound auto fluorescence at 460 nm (blue) in HepG2 cells (AID 720687)
Procedure, shortened: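 Cells (2,000/well in MEM with 10% FBS) attached overnight at 37 C, then were exposed to compound or DMSO for 1 hr at 37 C, 5% CO2. Fluorescence read at Ex/Em 405/460 nm, expressed as triamterene-equivalent signal.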

[9] = biological target: Glucocorticoid receptor (Homo sapiens) (UniProt P04150); assay: qHTS assay to identify small molecule agonists of the glucocorticoid receptor (GR) signaling pathway (AID 720691; active = well fitted activation curve with a large enough effect in the signal ratio in the repeat runs, not every such curve was filed as active; the % refers to the signal ratio; also: potency is read from the fitted curve at half-maximal effect)
Sequence of Glucocorticoid receptor (Homo sapiens) (P04150 whole entry, looked up): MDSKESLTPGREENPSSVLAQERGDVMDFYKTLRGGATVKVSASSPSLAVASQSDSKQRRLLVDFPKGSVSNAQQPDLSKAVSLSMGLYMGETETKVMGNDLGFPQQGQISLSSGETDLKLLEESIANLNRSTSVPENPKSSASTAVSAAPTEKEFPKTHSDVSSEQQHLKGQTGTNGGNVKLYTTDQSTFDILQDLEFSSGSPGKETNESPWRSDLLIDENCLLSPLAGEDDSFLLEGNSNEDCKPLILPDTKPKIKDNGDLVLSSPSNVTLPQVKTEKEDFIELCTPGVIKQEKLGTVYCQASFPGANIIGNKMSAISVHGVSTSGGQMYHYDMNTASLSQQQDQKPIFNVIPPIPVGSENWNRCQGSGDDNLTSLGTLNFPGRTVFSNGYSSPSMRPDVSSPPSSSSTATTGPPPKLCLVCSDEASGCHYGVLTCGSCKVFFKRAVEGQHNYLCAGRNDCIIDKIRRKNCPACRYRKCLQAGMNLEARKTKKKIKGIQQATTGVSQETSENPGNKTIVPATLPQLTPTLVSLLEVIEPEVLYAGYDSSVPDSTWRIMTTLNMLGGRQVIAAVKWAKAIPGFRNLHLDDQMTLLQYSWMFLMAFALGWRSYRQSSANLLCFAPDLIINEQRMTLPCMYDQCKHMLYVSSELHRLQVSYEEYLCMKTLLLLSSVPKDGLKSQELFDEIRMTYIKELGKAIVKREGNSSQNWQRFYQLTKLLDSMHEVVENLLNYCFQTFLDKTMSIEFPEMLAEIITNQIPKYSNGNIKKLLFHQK
Procedure, shortened: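 Agonist mode in a HeLa line carrying a GRE-controlled beta-lactamase reporter. Compounds act for 18 h at 37 C before a 2 h room-temperature FRET substrate step and fluorescence reading.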

[10] = qHTS assay to identify small molecule antagonists of the glucocorticoid receptor (GR) signaling pathway - cell viability counter screen (AID 720693); also: nearly all actives have a fitted effect of over 55% in size
[11] = qHTS assay for identifying genotoxic compounds that show differential cytotoxicity against isogenic chicken DT40 cell lines with known DNA damage response pathways - wild type cell line (AID 743012); also: nearly all actives have a fitted effect of over 60% in size
Procedure, shortened: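 Cells (DT40 wild type, 300/well) are treated with DMSO-dissolved compounds after a ~0.5 h pre-incubation and kept 40 h at 37 C/5% CO2. Viability is then measured by CellTiter-Glo luminescence following 30 min at room temperature.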

[12] = qHTS assay for identifying genotoxic compounds that show differential cytotoxicity against isogenic chicken DT40 cell lines with known DNA damage response pathways - Rev3 mutant cell line (AID 743014); also: nearly all actives have a fitted effect of over 55% in size
[13] = qHTS assay to identify small molecule antagonists of the androgen receptor (AR) signaling pathway - cell viability counter screen (AID 743033; also: nearly all actives have a fitted effect of over 45% in size)
[14] = qHTS assay to identify small molecule antagonists of the androgen receptor (AR) signaling pathway using the MDA cell line - cell viability counter screen (AID 743041; also: nearly all actives have a fitted effect of over 45% in size)
Procedure, shortened: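 MDA-kb2 AR-luc human breast carcinoma cells (MMTV-luciferase, AR/GR responsive) were treated with compounds plus R1881 agonist for 16 h at 37 °C. Viability was read as CellTiter-Fluor fluorescence in the same wells as the reporter assay.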

[15] = biological target: Glucocorticoid receptor (Homo sapiens) (UniProt P04150); assay: qHTS assay to identify small molecule antagonists of the glucocorticoid receptor (GR) signaling pathway (AID 720692; active = well fitted inhibition curve with a large enough effect in the signal ratio in the repeat runs, not every such curve was filed as active; the % refers to the signal ratio)
Procedure, shortened: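 Cells plated, rested 4 h at 37 C/5% CO2; compounds in DMSO pin-transferred; dexamethasone added to 5 nM final; 18 h at 37 C; B/G FRET substrate added, 2 h room temperature; fluorescence measured.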

[16] = qHTS assay for identifying genotoxic compounds that show differential cytotoxicity against isogenic chicken DT40 cell lines with known DNA damage response pathways - Rad54/Ku70 mutant cell line (AID 743015); also: nearly all actives have a fitted effect of over 60% in size
[17] = biological target: Androgen receptor (Homo sapiens) (UniProt P10275); assay: qHTS assay to identify small molecule antagonists of the androgen receptor (AR) signaling pathway (AID 743035; active = well fitted inhibition curve with a large enough effect in the signal ratio in the repeat runs, not every such curve was filed as active; the % refers to the signal ratio)
Sequence of Androgen receptor (Homo sapiens) (P10275 whole entry, looked up): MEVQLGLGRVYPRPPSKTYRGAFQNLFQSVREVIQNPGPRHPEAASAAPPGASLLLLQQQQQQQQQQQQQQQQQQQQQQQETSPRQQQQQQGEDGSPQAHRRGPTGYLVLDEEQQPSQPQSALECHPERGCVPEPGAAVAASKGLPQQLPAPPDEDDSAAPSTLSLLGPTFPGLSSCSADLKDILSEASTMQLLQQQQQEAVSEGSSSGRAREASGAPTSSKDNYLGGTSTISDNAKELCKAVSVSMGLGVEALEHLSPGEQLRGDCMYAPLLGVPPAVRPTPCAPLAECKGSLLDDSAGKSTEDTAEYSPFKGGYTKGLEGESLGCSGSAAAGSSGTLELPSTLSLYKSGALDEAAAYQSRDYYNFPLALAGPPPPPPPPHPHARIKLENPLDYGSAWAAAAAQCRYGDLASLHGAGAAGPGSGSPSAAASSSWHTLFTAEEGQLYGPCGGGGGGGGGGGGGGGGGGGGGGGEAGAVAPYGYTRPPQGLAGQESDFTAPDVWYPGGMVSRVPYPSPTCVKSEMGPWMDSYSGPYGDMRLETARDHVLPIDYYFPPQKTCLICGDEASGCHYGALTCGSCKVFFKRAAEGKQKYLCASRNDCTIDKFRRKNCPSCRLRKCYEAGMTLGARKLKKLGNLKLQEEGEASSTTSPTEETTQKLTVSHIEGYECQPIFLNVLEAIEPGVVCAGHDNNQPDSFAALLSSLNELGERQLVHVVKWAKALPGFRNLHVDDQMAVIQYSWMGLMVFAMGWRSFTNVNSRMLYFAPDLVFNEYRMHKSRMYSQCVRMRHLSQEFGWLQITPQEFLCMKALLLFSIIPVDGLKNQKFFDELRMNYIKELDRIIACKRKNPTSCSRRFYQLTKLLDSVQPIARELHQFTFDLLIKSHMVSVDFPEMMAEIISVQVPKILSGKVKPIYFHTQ
Procedure, shortened: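 Antagonism is scored as loss of R1881-driven beta-lactamase reporter expression in HEK293 cells carrying the reporter under a UAS element, after 16 h co-treatment at 37C and a 2 h room-temperature FRET substrate read.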

[18] = biological target: Androgen receptor (Homo sapiens) (UniProt P10275); assay: qHTS assay to identify small molecule agonists of the androgen receptor (AR) signaling pathway (AID 743036; active = well fitted activation curve with a large enough effect in the signal ratio in the repeat runs, with a control signal flat, not every such curve was filed as active; the % refers to the signal ratio)
Procedure, shortened: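 Reporter line: GeneBLAzer AR-UAS-bla-GripTite (HEK293). Steps: plate cells, 4 h rest, add compounds, 16 h at 37C, add LiveBLAzer B/G substrate, 2 h at RT, read fluorescence.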

[19] = biological target: Androgen receptor (Homo sapiens) (UniProt P10275); assay: qHTS assay to identify small molecule agonists of the androgen receptor (AR) signaling pathway using the MDA cell line (AID 743040; also: nearly all actives have a fitted effect of over 20% in size)
Procedure, shortened: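 MDA-kb2 breast carcinoma cells stably carrying an MMTV-driven luciferase reporter (AR- and GR-responsive) were seeded and held 5 h at 37C, 0% CO2, then exposed to compounds in DMSO for 16 h. Luminescence was read 30 min after ONE-Glo addition.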

[20] = biological target: Androgen receptor (Homo sapiens) (UniProt P10275); assay: qHTS assay to identify small molecule antagonists of the androgen receptor (AR) signaling pathway using the MDA cell line (AID 743042; also: nearly all actives have a fitted effect of over 55% in size)
Procedure, shortened: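 MDA-kb2 cells (human breast carcinoma, stably carrying an MMTV-luciferase reporter responsive to AR and GR) were plated at 3,000 cells/well and preincubated 5 hr at 37C, then given compound plus R1881 agonist for 16 h. ONE-Glo luminescence was read.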
% is scaled to controls: 0 for no effect and ±100 for the full control effect.

CC1(C)O[C@H]2CC(=O)OC[C@]23[C@H]2CC[C@@]4(C)[C@H](c5ccoc5)OC(=O)[C@H]5O[C@]54[C@]2(C)C(=O)C[C@@H]13
inactive: outcome [1] | outcome [2] | outcome [3] | outcome [4] | outcome [5] | outcome [6] | outcome [7] | outcome [8] | outcome [10] | Potency [11] | Potency [12] | outcome [13] | Potency [14]
active: Potency [9] 8.49 µM

O=C[O][Al]([O]C=O)[O]C=O
inactive: outcome [1] | outcome [2] | outcome [3] | outcome [4] | outcome [5] | outcome [6] | outcome [7] | outcome [8] | Potency [9] | outcome [15] | outcome [10] | outcome [13] | Potency [14]

CC(=O)c1cc(C)oc1C
inactive: outcome [1] | outcome [2] | outcome [3] | outcome [4] | outcome [5] | outcome [6] | outcome [7] | outcome [8] | Potency [9] | outcome [10] | Potency [11] | Potency [12] | Potency [16] | outcome [13] | outcome [17] | outcome [18] | Potency [19] | Potency [14] | outcome [20]

CC(=O)CC(=O)OC(C)(C)C
inactive: outcome [1] | outcome [2] | outcome [3] | outcome [4] | outcome [5] | outcome [6] | outcome [7] | outcome [8] | Potency [9] | Potency [11] | Potency [12] | outcome [13] | outcome [17] | Potency [19] | Potency [14] | outcome [20]

CCn1cc(C(=O)O)c(=O)c2cnc(N3CCCC3)nc21
inactive: fluorescence, % of fluorescein [1] 0.0361% [at 18.6 µM] | fluorescence, % of fluorescent control [2] 0.169% [at 18.6 µM] | activity change [3] -0.0351% [at 18.6 µM] | fluorescence, % of fluorescent control [4] -0.162% [at 18.6 µM] | fluorescence, % of Rose Bengal [5] 0.682% [at 18.6 µM] | fluorescence, % of fluorescent control [6] 0.141% [at 18.6 µM] | fluorescence, % of fluorescein control [7] -0.0006% [at 18.6 µM] | fluorescence, % of fluorescent control [8] 2.47% [at 18.6 µM] | Potency [9] | outcome [15] | Potency [11] | Potency [16] | outcome [13] | Potency [14]

CCCCCC/C=C/C(=O)OC
inactive: outcome [1] | outcome [2] | outcome [3] | outcome [4] | outcome [5] | outcome [6] | outcome [7] | outcome [8] | Potency [9] | outcome [15] | Potency [11] | Potency [12] | outcome [13] | Potency [14]

N[C@@H](Cc1ccc(O)cc1)C(=O)O
inactive: outcome [1] | outcome [2] | outcome [3] | outcome [4] | outcome [5] | outcome [6] | outcome [7] | outcome [8] | Potency [9] | outcome [15] | outcome [13] | Potency [14]

CCC[C@@H]1C[C@@H](C(=O)N[C@@H]([C@H]2O[C@H](SC)[C@H](O)[C@@H](O)[C@H]2O)[C@@H](C)O)N(C)C1
inactive: outcome [1] | outcome [2] | outcome [3] | outcome [4] | outcome [5] | outcome [6] | outcome [7] | outcome [8] | Potency [9] | outcome [15] | Potency [11] | Potency [12] | Potency [16] | outcome [13] | Potency [14]

OC1OCCOC1O (configuration not stated)
inactive: outcome [1] | outcome [2] | outcome [3] | outcome [4] | outcome [5] | outcome [6] | outcome [7] | outcome [8] | Potency [9] | outcome [10] | Potency [11] | Potency [12] | Potency [16] | outcome [13] | Potency [14]
